Assay results reported in PubChem BioAssay (NCI).
“And” between values parts separate entries of the source, which are not always exact repeats. Identical values can stand only once. The panel holds about 79,000 compounds, 15% with a hit somewhere; the sample as a whole holds those more often. A number with no mark means an inactive call. Rule as the data show it: active = growth inhibition above about 70%; inactive = the rest.

Experiment: NCI Yeast Anticancer Drug Screen. Data for the bub3 strain (AID 167)
Details: S. cerevisiae bub3 mutant strain, hits give high values; at 50.0 µM unless noted
Outline: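 Yeast carrying a defined mutation is treated with each compound, and growth is compared with that of vehicle-exposed cells to give inhibition.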

| SMILES | growth inhibition |
| --- | --- |
| C/C(=N\NS(=O)(=O)c1c(C)cc(C)cc1C)c1ccc[n+]([O-])n1 | -12.8% |
| Nc1cc([N+](=O)[O-])ccc1C(=O)O | 2.65% |
| FC(F)(F)c1ccc2nc(NCc3ccccc3)c(-c3ccccc3)nc2c1 | 26.9% |
| Nc1ccc(C(=O)O)cc1N | 1.45% |
| O=C(O)[C@H](Cc1ccccc1)N1C(=O)N[C@@H](Cc2ccccc2)C1=O | 3.6% |
| COC(=O)CC1C(C)(C)C(=O)C2CC3=C4CC(=O)OC(c5ccoc5)C4(C)CCC3C1(C)C2=O (stereo not drawn) | -31.9% |
| Cn1c2c(c(=O)c3cc(O)ccc31)CC(O)C(C)(C)O2 (stereo not drawn) | 8.8% |
| CC(C)N1C(=O)c2cccc(Cl)c2C1=O (tested in a mixture with another compound) | -7.85% |
| CN1C(C)(C)CC(=O)C(Br)C1(C)C (stereo not drawn) | -6.75% |
| C#CC(O)C1OC(C)(C)OC1C1COC(C)(C)O1 (stereo not drawn) | -3.6% |
| CC(C)(C)c1cc(-n2nc3ccccc3[n+]2[O-])c(O)c(C(C)(C)C)c1 | -0.6% |
| COc1cccc(/C=C/C(C)=N/NC(N)=O)c1 | 6.35% |
| Brc1ccc2c(ccc3c2nnc2ncnn23)c1 | -1.55% |
| COc1ccc(OC)c2[nH]c(Sc3c([N+](=O)[O-])ncn3C)nc12 | -15.2% |
| COc1cc(OC)c(/C=N/N=C(\N)NO)c(OC)c1 | -1.15% |
| COC1=NS(=O)(=O)C2CCCCCCC2O1 (stereo not drawn) | 10.6% |
| COc1ccc(/C=N/N=C(/C(=O)c2ccc(OC)cc2)c2ccc(OC)cc2)cc1 | 2.2% |
| CN(C)c1ccc(N)c(N)c1 | 5.95% |
| Nc1ccc(OCc2ccccc2)cc1[N+](=O)[O-] | -4.45% |
| CC(C)(C)c1ccncc1 | 5.15% |

| SMILES | growth inhibition |
| --- | --- |
| CC1(C)CSCC(C)(C)C(=N/N)/C1=N\N | -33% |
| CC(=O)OC(C)COc1ccccc1 (stereo not drawn) | -17.1% and 8.8% |
| CN(C(=O)Cc1ccccc1)n1cn[n+](CC(=O)OC(C)(C)C)c1 | -24.6% |
| C#CCOC(=O)Nc1ccccc1 | -1.1% and -10.6% |
| CCc1cc(C)cc(O)c1 | -56% and 27.4% |
| CCc1ccc(NS(=O)(=O)c2ccccc2[N+](=O)[O-])cc1 | 50.9% |
| CC(C)OC(=O)Nc1cccc(Cl)c1F | 8.2% |
| CC(Oc1ccccc1)C(=O)NC(=S)Nc1cccc2ccccc12 (stereo not drawn) | 20.9% |
| O=c1[nH]cnc2c1ncn2C1CCCO1 (stereo not drawn) | 17.4% |
| N#CC1CSCC1=O (stereo not drawn) | 9.9% |
| Cc1ccc(S(=O)(=O)CC(=O)NC(C)C)cc1 | 3.2% |
| Cc1c(Cl)cccc1NC(=O)C(=O)c1c(O)c2ccc(O)cc2oc1=O | -15.6% |
| Nc1c(Cl)ncnc1NCc1ccco1 | -1.05% |
| CC(=O)c1cccc(NC(=O)CCCCCCCCC(=O)Nc2cccc(C(C)=O)c2)c1 | -1.2% |
| CCOC(=O)O/C(C)=C\c1ccc(Cl)cc1 | -34.9% |
| CC(=O)C[n+]1cccc(Br)c1 | 9.5% |
| Cc1cc2nc3c(=O)[nH]c(=O)nc-3n(C/C=N/NC(N)=S)c2cc1C | -12.8% |
| O=C(CCCN1CCC2(CC1)CC(=O)N(N1CCOCC1)C2=O)c1ccc(F)cc1 | -3.4% |
| O=C(/C=C/c1ccccc1)CSc1ncn[nH]1 | 19.4% |

Experiment: NCI Yeast Anticancer Drug Screen. Data for the mlh1 rad18 strain (AID 175)
Details: S. cerevisiae mlh1 rad18 strain growth inhibition, hits give high values; at 50.0 µM unless noted
Outline: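 A repair-deficient yeast strain is exposed to test compound, and growth is scored relative to vehicle-treated controls.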

| SMILES | growth inhibition |
| --- | --- |
| C/C(=N\NS(=O)(=O)c1c(C)cc(C)cc1C)c1ccc[n+]([O-])n1 | -6.7% |
| Nc1cc([N+](=O)[O-])ccc1C(=O)O | -14.3% |
| FC(F)(F)c1ccc2nc(NCc3ccccc3)c(-c3ccccc3)nc2c1 | 35.8% |
| Nc1ccc(C(=O)O)cc1N | 45.5% |
| O=C(O)[C@H](Cc1ccccc1)N1C(=O)N[C@@H](Cc2ccccc2)C1=O | -2.7% |
| COC(=O)CC1C(C)(C)C(=O)C2CC3=C4CC(=O)OC(c5ccoc5)C4(C)CCC3C1(C)C2=O (stereo not drawn) | 16.8% |
| Cn1c2c(c(=O)c3cc(O)ccc31)CC(O)C(C)(C)O2 (stereo not drawn) | -2.7% |
| CC(C)N1C(=O)c2cccc(Cl)c2C1=O (tested in a mixture with another compound) | 1.4% |
| CN1C(C)(C)CC(=O)C(Br)C1(C)C (stereo not drawn) | -29.4% |
| C#CC(O)C1OC(C)(C)OC1C1COC(C)(C)O1 (stereo not drawn) | -5.65% |
| CC(C)(C)c1cc(-n2nc3ccccc3[n+]2[O-])c(O)c(C(C)(C)C)c1 | 33.6% |
| COc1cccc(/C=C/C(C)=N/NC(N)=O)c1 | 8.65% |
| Brc1ccc2c(ccc3c2nnc2ncnn23)c1 | 42.2% |
| COc1ccc(OC)c2[nH]c(Sc3c([N+](=O)[O-])ncn3C)nc12 | -7.7% |
| COc1cc(OC)c(/C=N/N=C(\N)NO)c(OC)c1 | -9.75% |
| COC1=NS(=O)(=O)C2CCCCCCC2O1 (stereo not drawn) | -7.4% |
| COc1ccc(/C=N/N=C(/C(=O)c2ccc(OC)cc2)c2ccc(OC)cc2)cc1 | 6.8% |
| CN(C)c1ccc(N)c(N)c1 | -12.9% |
| Nc1ccc(OCc2ccccc2)cc1[N+](=O)[O-] | 21% |
| CC(C)(C)c1ccncc1 | -4.65% |

| SMILES | growth inhibition |
| --- | --- |
| CC1(C)CSCC(C)(C)C(=N/N)/C1=N\N | -41.3% |
| CC(=O)OC(C)COc1ccccc1 (stereo not drawn) | 15.6% and 15% |
| CN(C(=O)Cc1ccccc1)n1cn[n+](CC(=O)OC(C)(C)C)c1 | -23.6% |
| C#CCOC(=O)Nc1ccccc1 | 5.55% and -0.8% |
| CCc1cc(C)cc(O)c1 | -29.9% and 12% |
| CCc1ccc(NS(=O)(=O)c2ccccc2[N+](=O)[O-])cc1 | 65.5% |
| CC(C)OC(=O)Nc1cccc(Cl)c1F | 8.65% |
| CC(Oc1ccccc1)C(=O)NC(=S)Nc1cccc2ccccc12 (stereo not drawn) | 4.85% |
| O=c1[nH]cnc2c1ncn2C1CCCO1 (stereo not drawn) | 0.9% |
| N#CC1CSCC1=O (stereo not drawn) | -1.9% |
| Cc1ccc(S(=O)(=O)CC(=O)NC(C)C)cc1 | 20.8% |
| Cc1c(Cl)cccc1NC(=O)C(=O)c1c(O)c2ccc(O)cc2oc1=O | 5.35% |
| Nc1c(Cl)ncnc1NCc1ccco1 | -7.85% |
| CC(=O)c1cccc(NC(=O)CCCCCCCCC(=O)Nc2cccc(C(C)=O)c2)c1 | 2.95% |
| CCOC(=O)O/C(C)=C\c1ccc(Cl)cc1 | 7.05% |
| CC(=O)C[n+]1cccc(Br)c1 | -5.9% |
| Cc1cc2nc3c(=O)[nH]c(=O)nc-3n(C/C=N/NC(N)=S)c2cc1C | -2.7% |
| O=C(CCCN1CCC2(CC1)CC(=O)N(N1CCOCC1)C2=O)c1ccc(F)cc1 | 14.9% |
| O=C(/C=C/c1ccccc1)CSc1ncn[nH]1 | -7.4% |
